The list is not random: actives were taken first. Their share in the collection is about 9.8%.
ALDH1A1 block: ALDH1A1 (human) enzyme inhibition; Purified ALDH1A1, NADH fluorescence, propionaldehyde substrate; P00352; AID 1030; actives 7.3% (n = 220,000); Potency, µM (highest dose often 75.3 µM), inactives show at the highest dose activity, negative = inhibition, usual class: inhibitors;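 also: potency is read from the fitted curve at half-maximal effect; plate controls were no enzyme wells and a reference inhibitor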
CBFb RUNX1 block: inhibitors of human CBF-beta and RUNX1 interaction. 230,000 tested, under 10 active. AID 1477. AlphaScreen CBFb-His/RUNX1-biotin binding, biochemical. Potency, µM (titrated, usually from 59.8 µM), inactives show at the top dose activity, negative = inhibition, hits mostly inhibitors; active = well fitted curve in the direction sought with a large enough effect; inconclusive = small, poorly fitted or top-dose-only effect, or another doubt; inactive = no such curve, though single readings can be large; an effect the other way counts as inactive or inconclusive; also: % of control where 0% means no effect
Target sequence (Q01196 whole entry, looked up): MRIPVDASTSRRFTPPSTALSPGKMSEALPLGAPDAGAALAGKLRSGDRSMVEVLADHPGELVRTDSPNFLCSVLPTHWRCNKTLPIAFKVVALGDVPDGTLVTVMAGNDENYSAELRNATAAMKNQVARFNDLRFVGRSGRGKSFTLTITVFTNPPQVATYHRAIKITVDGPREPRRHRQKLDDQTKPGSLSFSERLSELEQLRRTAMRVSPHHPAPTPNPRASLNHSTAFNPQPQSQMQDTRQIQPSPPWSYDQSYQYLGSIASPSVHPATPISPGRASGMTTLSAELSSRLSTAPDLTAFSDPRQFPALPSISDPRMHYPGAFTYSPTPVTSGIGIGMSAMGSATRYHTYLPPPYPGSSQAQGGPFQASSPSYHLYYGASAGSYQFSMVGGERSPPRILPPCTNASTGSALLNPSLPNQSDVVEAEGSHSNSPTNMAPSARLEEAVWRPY
Target sequence (Q13951 whole entry, looked up): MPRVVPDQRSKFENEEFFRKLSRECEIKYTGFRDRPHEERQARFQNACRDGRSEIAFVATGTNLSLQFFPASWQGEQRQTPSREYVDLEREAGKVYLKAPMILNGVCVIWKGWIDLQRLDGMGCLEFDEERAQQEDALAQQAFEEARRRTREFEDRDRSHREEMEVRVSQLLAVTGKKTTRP
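CBFb-His/RUNX1-biotin, 30 nM each, preincubated 20 min RT; compound 15 min RT; Ni + streptavidin beads 50 ng each, 90 min RT; AlphaScreen read.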
HPGD inh: inhibitors of human 15-hydroxyprostaglandin dehydrogenase (HPGD) | P15428 | purified HPGD, NADH fluorescence kinetic, PGE2 substrate | Potency, µM, without a hit: top-dose activity change, negative = inhibition, hits mostly inhibitors | actives 4.3% (n = 150,000); also: potency is read from the fitted curve at half-maximal effect; % is scaled to controls: 0 for no effect and ±100 for the full control effect
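NADH formation kinetics: reaction with 30 uM PGE2 and 1 mM NAD+ (final), 20 nM enzyme, Tris-HCl pH 8 with Tween 20, after 15 min compound preincubation at room temperature. Fluorescence change, last versus first of five reads.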
HTT ATP protect: protects HTT-Q103 PC12 cells, measured by ATP; AID 1471; actives 0.14% (n = 230,000); Potency, µM (titrated, usually from 56.4 µM), for inactives: cytoprotection (ATP increase), hits mostly activators; PC12 HTT-Q103 induced, cytoprotection, ATP luminescence, 40 h; active = well fitted curve in the direction sought with a large enough effect; inconclusive = small, poorly fitted or top-dose-only effect, or another doubt; inactive = no such curve, though single readings can be large; an effect the other way counts as inactive or inconclusive; also: potency is read from the fitted curve at half-maximal effect; % of control where 0% means no effect; nearly all actives have a fitted effect of over 45% in size
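Compounds added alongside 100 nM tebufenozide, which induces toxic Q103 huntingtin exon 1-GFP in stable PC12 cells; surviving cells quantified by luminescent ATP measurement. Medium: phenol red-free DMEM, 5% equine and 5% calf serum.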
HttQ103 aggreg: mutant huntingtin aggregation inhibition; PC12 HttQ103-GFP aggregates, Acumen cytometry, 40 h; Potency, µM (series often up to 46.1 µM), for the others: at the highest dose activity change, negative = inhibition, hits mostly inhibitors; actives 1.1% (n = 220,000); AID 1688; active = well fitted curve in the direction sought with a large enough effect; inconclusive = small, poorly fitted or top-dose-only effect, or another doubt; inactive = no such curve, though single readings can be large; an effect the other way counts as inactive or inconclusive; also: potency is read from the fitted curve at half-maximal effect; % is scaled to controls: 0 for no effect and ±100 for the full control effect; nearly all actives have a fitted effect of over 60% in size
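Ecdysone-promoter PC12 model expressing HTT exon 1 Q103 fused to GFP, induced by tebufenozide at 100 nM final. Compounds titrated; aggregates sized 1–25 µm scored on a 488 nm laser cytometer.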
KDM4E inh: inhibitors of human JMJD2E histone demethylase. B2RXH2. JMJD2E catalytic domain, FDH-coupled NADH fluorescence (FDH is formaldehyde dehydrogenase). Potency, µM (series often up to 57.1 µM), without a hit: at the top dose activity change, negative = inhibition, hits mostly inhibitors. actives 1.6% (n = 230,000);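 also: potency is read from the fitted curve at half-maximal effect; 0% = wells with enzyme and -100% = buffer wells without enzyme; nearly all actives have a fitted effect of over 50% in size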
Active calls of the source: *; ? = inconclusive; . = no result shown; ! = not confirmed by another sample; [ ] = dose if it differs, or a comment. Unless noted, calls follow the shape of the dose curve; as a rule, active = well fitted inhibition curve with a large enough effect (not every such curve was filed as active); inconclusive = small, poorly fitted or top-dose-only effect, or another doubt; inactive = no such curve, though single readings can be large or run the other way.

SMILES | ALDH1A1 block | CBFb RUNX1 block | HPGD inh | HTT ATP protect | HttQ103 aggreg | KDM4E inh
COc1ccccc1/C=[N+](\[O-])C1SC(=S)N(C)C1(C)C (configuration not stated) | . | 9% | . | 11%[10 µM] | -1%[9.22 µM] | 0%
S=C(Nc1ccccc1Cl)Nc1ccc(Cl)cc1Cl | ? | 3% | -25% | -1% | 13% | 5%
O=C1c2ccccc2C(=O)C12OC2c1ccc(Cl)cc1 (configuration not stated) | 0.79µM* | 9% | -20% | 0%[10 µM] | 32µM* | ?
CCOC(=O)C1=C(C)N[C@@]2(O)c3ccccc3C(=O)[C@@]12O | 32µM* | 15% | -7% | -1%[10 µM] | -23% | -8%
CN(Cc1cccc(C(F)(F)F)c1)Cc1nc(-c2cnccn2)no1 | 9% | 13% | . | -8% | -16% | 2%
CC(C)CCOC(=O)C(C)Sc1n[nH]c(=O)[nH]c1=O (configuration not stated) | . | 5% | . | 17%[10 µM] | 17%[9.22 µM] | 8%
Nc1ncnc(NCc2ccccc2)c1[N+](=O)[O-] | -5% | 1% | -13% | . | 11µM* | 8%
COC(=O)N1CCC2(CC1)CCN(c1ncccn1)CC2 | 4% | . | -11% | ? | . | .
CC1(C)OC(=O)C(=CNc2ccccc2)C(=O)O1 | ? | 2% | -18% | -16%[0.074 µM] | -2% | -5%
Cc1ccc(Cn2c(NCCc3ccccc3)nc3c2c(=O)n(C)c(=O)n3C)cc1 | -3% | -2% | -15% | -29% | ? | 1%
O=C(Nc1ccc(C(=O)Nc2ccc(C(=O)Nc3ccc(S(=O)(=O)O)c4cc(S(=O)(=O)O)cc(S(=O)(=O)O)c34)cc2)cc1)Nc1ccc(C(=O)Nc2ccc(C(=O)Nc3ccc(S(=O)(=O)O)c4cc(S(=O)(=O)O)cc(S(=O)(=O)O)c34)cc2)cc1 | ? | ? | -21% | -109% | . | ?
CCN(CC)S(=O)(=O)c1ccc(/C=C/C(=O)Nc2ccc(F)cc2F)cc1 | 20µM* | -6% | . | -6%[10 µM] | -1% | -11%
Cc1ccc2nc(C)c(C(=O)NN=C3CCCCCC3)n2c1 | 7.9µM* | -1% | . | 6%[10 µM] | 5%[9.22 µM] | 56%
O=C(N/N=C/c1cc(Cl)cc([N+](=O)[O-])c1O)c1cc(-c2ccccn2)nc2ccccc12 | . | -7% | . | 5%[10 µM] | -10%[9.22 µM] | 22µM*
COc1ccc(/C=C/C(=O)Nc2sc3c(c2C(=O)NCc2cccnc2)CCCC3)cc1 | 4µM* | 2% | ? | 5% | 20% | 4%
COc1ccc(N2CCN(C(=O)c3ccccc3)CC2)c([N+](=O)[O-])c1 | ? | 1% | . | 13%[10 µM] | 9%[9.22 µM] | -1%
Nc1cc2c(cc1O)CCCC2 | 2.2µM* | ? | . | -2% | 30% | ?
CC(C)(C)SCCNS(=O)(=O)c1ccc2ccccc2c1 | 15µM* | 7% | -21% | 33% | 4%[9.22 µM] | 4%
CC(C)=N[C@H](C(=O)O)C(C)(C)S | ? | . | -6% | -3%[10 µM] | . | .
CC1=CC(C)(C)N(C(=O)CCl)c2ccccc21 | ? | -3% | . | -8%[10 µM] | -1%[9.22 µM] | -1%
CC1CCc2nn(CC(=O)N3CCN(C(=O)c4ccco4)CC3)cc2C1 (configuration not stated) | -13% | -10% | -19% | 14%[10 µM] | -28% | -4%
Cc1c(C2CCN(CCc3ccccc3)CC2)noc1-c1ccc(Cl)cc1 | ? | -3% | -4% | -63% | . | 8%
COc1cccc(C(=O)NC2CCN(C(=O)N3c4ccccc4Sc4ccccc43)CC2)c1 | 7% | -11% | -17% | -28%[10 µM] | ? | 1%
CN1CC[C@@]2(CCN3CCc4c(oc5ccccc45)[C@@H]3C2)N(C)C1=O | . | . | . | -2%[1.9 µM] | . | .
Oc1ccc(-c2csc(-c3cccnc3)n2)cc1O | . | -15% | . | -29%[10 µM] | -31%[9.22 µM] | 14µM*
SMILES | ALDH1A1 block | CBFb RUNX1 block | HPGD inh | HTT ATP protect | HttQ103 aggreg | KDM4E inh
CCn1nnnc1-c1ccc(OC)c(S(=O)(=O)Nc2ccc(OC)cc2)c1 | 0.11µM* | 6% | -16% | -26% | ? | 4%
NS(=O)(=O)c1ccc(CCNC(=O)CSc2nnc3ccccn23)cc1 | -11% | -1% | . | -24% | 0% | ?
COc1ccccc1NC(=S)NC(=O)c1ccc(-c2ccc(Cl)cc2)o1 | 3% | -8% | -2% | -25% | -6% | 4%
COC(=O)c1cc(OC)c(OC)cc1NC(=O)CN1C(=O)c2ccccc2C1=O | ? | 2% | -9% | 21% | -1%[9.22 µM] | 2%
O=C(Cc1ccc(Cl)cc1)c1c[nH]c(C(=O)NCc2cccnc2)c1 | -6% | -20% | . | -17%[10 µM] | 18µM* | 2%
Cc1ccc(-c2cc(-c3cccc(F)c3)n[nH]2)c(O)c1 | 12% | 2% | -17% | -17% | 0% | -8%
N#Cc1c(NC(=O)CSc2ncn[nH]2)sc2c1CCCCC2 | ? | -2% | -7% | -34% | -31% | -4%
CC(C)C(=O)N(c1cc2sc(=O)oc2c2ccccc12)S(=O)(=O)c1cccs1 | -8% | ? | -23% | 22% | ? | 10µM*
CC(=O)N1CCN(C(=S)c2ccc(Cl)cc2)CC1 | 18µM* | 2% | 25µM* | -32%[10 µM] | -9% | 5%
COc1cccc(N=C2C(=O)N3CCCc4cccc2c43)c1 | 0.16µM* | -2% | -11% | -4%[0.074 µM] | ? | -3%
Cc1cc(C)n(CCc2nc(-c3ccc(C)o3)cs2)n1 | 4µM* | -8% | 25µM* | -8% | 2% | -3%
O=c1cnc2cnc(Oc3ccccc3)nc2n1Cc1cccs1 | ? | . | -12% | ? | . | .
CCOc1nc(SC(C(C)=O)C(=O)Nc2ccccc2)nc(N(C)C)n1 (configuration not stated) | -9% | 4% | -12% | -14%[1.9 µM] | 2% | -5%
O=C(c1cccc(F)c1)N1CCC[C@@]2(CCN(Cc3ccncc3)C2)C1 | ? | . | ? | 6% | . | .
O=C(O)[C@@H](O)c1ccc(F)cc1 | 1%[13.5 µM] | . | -4% | -3%[10 µM] | . | .
C/C(=C\C(=O)c1ccc(F)cc1)Nc1ccc(N2CCOCC2)cc1 | ? | ? | -17% | -12%[0.074 µM] | 2% | ?
Cc1ccc(S(=O)(=O)NCC(=O)N/N=C/c2ccc(Cl)cc2Cl)cc1 | 7.1µM* | 5% | -4% | -8%[10 µM] | 3% | -4%
Cc1ccc(S(=O)(=O)/N=C2/NC(=O)/C(=C/c3ccc(Br)o3)S2)cc1 | -11% | -5% | 14µM* | -2%[10 µM] | -4% | -1%
CCC(Sc1nc(C)cc(=O)[nH]1)C(=O)Nc1sc2c(c1C#N)CCCC2 (configuration not stated) | ? | -3% | -11% | -5% | ? | 7%
